Laboratory results taken from ChEMBL document CHEMBL2218924, “A broad activity screen in support of a chemogenomic map for kinase signalling research and drug discovery” (Biochem J, 2013).

The compounds below were run against SRSF protein kinase 1 (Homo sapiens) (UniProt Q96SB4). Details: at 10 µM.
Sequence of SRSF protein kinase 1 (Homo sapiens) (Q96SB4 whole entry): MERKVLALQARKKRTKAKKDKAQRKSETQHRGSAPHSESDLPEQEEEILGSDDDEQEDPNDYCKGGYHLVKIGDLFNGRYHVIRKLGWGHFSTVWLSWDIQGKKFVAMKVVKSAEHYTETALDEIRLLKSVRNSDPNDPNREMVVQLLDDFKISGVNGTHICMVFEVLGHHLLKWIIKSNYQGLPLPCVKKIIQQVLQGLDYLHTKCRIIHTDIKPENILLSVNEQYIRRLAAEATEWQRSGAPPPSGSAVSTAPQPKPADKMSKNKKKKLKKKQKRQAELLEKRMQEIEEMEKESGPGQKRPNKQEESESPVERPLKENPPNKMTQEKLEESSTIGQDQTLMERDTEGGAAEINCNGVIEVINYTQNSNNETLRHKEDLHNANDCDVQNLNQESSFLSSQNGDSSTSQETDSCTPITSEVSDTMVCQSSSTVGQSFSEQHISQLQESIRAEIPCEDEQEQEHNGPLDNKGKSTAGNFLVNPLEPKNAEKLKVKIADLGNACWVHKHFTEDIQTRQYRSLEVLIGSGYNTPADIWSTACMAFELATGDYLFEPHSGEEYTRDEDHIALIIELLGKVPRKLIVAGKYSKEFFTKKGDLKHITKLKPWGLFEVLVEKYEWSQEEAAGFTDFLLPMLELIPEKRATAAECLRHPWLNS

In order of falling residual activity:
1. COc1ccc2c(c[n+](C)c3c4cc5c(cc4ccc23)OCO5)c1OC  98%
2. COc1ccc2c(c1)/C(=C/c1cnc[nH]1)C(=O)N2  98%
3. O=C1NC(=O)c2c1c1c3ccccc3n3c1c1c2c2ccccc2n1C1CCC3O1  83%
